# Data from PubChem BioAssay AID651610 (Broad Institute, 2012).
# About 3,900 (1.1%) of roughly 360,000 compounds were called active.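 The calls were made as follows: active = mean replicate inhibition score of at least 50 and every replicate individually at or above 50; inconclusive = only one of the two criteria met; inactive = mean below 50 and not all replicates reaching 50.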 The sample as a whole holds a higher share of actives than the screen did.
# Assay: blockers of JRFL envelope-mediated fusion – HeLa-JRFL effector, CEM21 target cells, luciferase, primary screen (AID 651610);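 also: 0% = plate neutral controls and 100% = maraviroc near 300 nM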
# Conditions: HeLa-JRFL Env/CEM21 cell fusion, active compounds read high; at 16.7 µM unless noted
row,Structure (SMILES),inhibition
1,CCN1C(=O)[C@H]2[C@@H](c3ccc(C)cc3)N3C(=O)N(c4cccc(Br)c4)C(=O)[C@@]3(CC)[C@H]2C1=O,82.7% [at 12.3 µM] (active)
2,COC(=O)[C@]12C[C@H](CC(=O)NCCCCc3ccccc3)C(=O)N(Cc3ccc4c(c3)OCO4)C1=C[C@H](C(C)(C)C)O[C@@H]2C,-19.5% [at 12.3 µM] (inactive)
3,O=C(Cc1ncc(C(F)(F)F)cc1Cl)Nc1cccc(Br)c1,-3.53% [at 12.3 µM] (inactive)
4,COc1ccc(CNc2nccs2)cc1,-9.44% [at 12.3 µM] (inactive)
5,CCOC(=O)C1Cn2c(nc3c(c2=O)C(C)(CC)Cc2ccccc2-3)S1 (stereo not drawn),-68.6% [at 12.3 µM] (inactive)
6,NC(Cc1ccc(F)cc1)c1csc(Nc2nncc3ccccc23)n1 (stereo not drawn),58.7% [at 12.3 µM] (active)
7,COc1ccc(CCNC(=O)CS(=O)(=O)Cc2nc(-c3ccc(C)cc3)oc2C)cc1OC,9.54% [at 12.3 µM] (inactive)
8,COc1ccc(-c2cc(-c3ccc(N)cc3)nc(N)c2C#N)cc1OC,22.6% [at 12.3 µM] (inactive)
9,C[C@@H]1CCCCO[C@@H](CN(C)S(=O)(=O)c2ccc(F)cc2)[C@@H](C)CN([C@@H](C)CO)C(=O)c2cc(NC(=O)Nc3ccc(F)cc3)ccc2O1,-9.74% (inactive)
10,Cc1n[nH]c(=O)c2c1nnn2Cc1ccc(F)cc1,-10.3% [at 12.3 µM] (inactive)
11,CC(C)CC#Cc1ccc2c(c1)O[C@H](CN(C)Cc1ccncc1)[C@H](C)CN([C@H](C)CO)S2(=O)=O,12.7% (inactive)
12,C[C@@H]1CCCCO[C@@H](CN(C)Cc2ccncc2)[C@@H](C)CN([C@@H](C)CO)C(=O)c2cc(NC(=O)Nc3ccc(F)cc3)ccc2O1,-4.96% (inactive)
13,Cc1nn(Cc2ccc(F)cc2)c(C)c1NC(=O)c1cccnc1Cl,0.276% [at 12.3 µM] (inactive)
14,C#Cc1cc(N2CCN(C(=O)c3ccoc3)CC2)n2nc(-c3cccc(Cl)c3)cc2n1,2.89% [at 12.3 µM] (inactive)
15,CCCN(C)C[C@H]1OCCCC[C@@H](C)Oc2ccc(N(C)C)cc2C(=O)N([C@H](C)CO)C[C@@H]1C,0.797% (inactive)
16,CO[C@H]1CN(C)C(=O)c2cc(NC(=O)C3CC3)ccc2OC[C@@H](C)N(CCc2ccccc2)C[C@H]1C,-0.128% (inactive)
17,COc1ccccc1-c1ccc2c(c1)O[C@@H](CN(C)C(=O)Nc1ccccc1)[C@H](C)CN([C@@H](C)CO)S2(=O)=O,-37.6% (inactive)
18,COc1ccc(CNc2ncnc3ccccc23)cc1,77% [at 12.3 µM] (active)
19,COc1cccc(S(=O)(=O)Nc2ccc3c(c2)C(=O)N(C)C[C@@H](OC)[C@@H](C)CN[C@@H](C)CO3)c1,3.22% (inactive)
20,CC(C)NC(=O)N(C)C[C@@H]1OCCCC[C@@H](C)Oc2ccc(NC(=O)c3ccccc3)cc2C(=O)N([C@@H](C)CO)C[C@H]1C,-4.61% (inactive)
21,Cc1ccc(S(=O)(=O)N(C)C[C@@H]2Oc3ccc(NS(=O)(=O)c4cn(C)cn4)cc3C(=O)N([C@@H](C)CO)C[C@H]2C)cc1,-17.6% (inactive)

row,Structure (SMILES),inhibition
1,CC(=O)c1ccc(-c2nnc(CCC(=O)N(C)Cc3cnc4ccccn34)o2)s1,0.752% [at 12.3 µM] (inactive)
2,Cc1cc(C)c2cc(CN(Cc3nnnn3Cc3ccc(F)cc3)C3CCCC3)c(=O)[nH]c2c1,84.5% [at 12.3 µM] (active)
3,COc1ccc2c3c([nH]c2c1)[C@@H](CO)N(C(C)=O)CC31CN(C(=O)Nc2ccc(F)cc2)C1,31% (inactive)
4,[N-]=[N+]=Nc1ccccc1C[C@@]1(C(=O)NCc2ccccc2)N=C(c2ccc(OCCCO)cc2)O[C@@H]1c1ccccc1,42.5% (inactive)
5,CCc1ccc(OCC(=O)NCC(c2ccc(Cl)cc2)N2CCCCC2)cc1 (stereo not drawn),73.9% [at 12.3 µM] (active)
6,C[C@@H]1CCCCO[C@H](CN(C)C)[C@H](C)CN([C@@H](C)CO)C(=O)c2cc(NS(=O)(=O)c3cn(C)cn3)ccc2O1,57.7% (active)
7,Cc1ccc(OCC(=O)N2CCN(C(=O)c3cccnc3)CC2)cc1,-3.51% [at 12.3 µM] (inactive)
8,CCOC(=O)c1c(NC(=O)CSc2cn(CC)c3ccccc23)sc2c1CCC2,40.8% [at 12.3 µM] (inactive)
9,CC(NCc1ccccc1OC1CCCC1)c1ccccc1 (stereo not drawn),62.5% [at 12.3 µM] (active)
10,C[C@@H]1CN([C@@H](C)CO)S(=O)(=O)c2ccc(C#C[C@@H](C)O)cc2O[C@@H]1CN(C)CC1CC1,-13.5% (inactive)
11,O=C(COC(=O)c1ncc(Cl)c(Cl)c1Cl)NCc1ccccc1,-4.53% [at 12.3 µM] (inactive)
12,O=C(NCC[C@H]1CC[C@@H](NC(=O)C2CCCCC2)[C@@H](CO)O1)c1ccc(F)cc1,-1.25% (inactive)
13,COc1cccc(S(=O)(=O)N(C)C[C@@H]2Oc3ncc(-c4cccc(C(=O)N(C)C)c4)cc3C(=O)N([C@H](C)CO)C[C@H]2C)c1,3.38% (inactive)
14,C[C@@H]1CN([C@H](C)CO)C(=O)c2c(c3ccccc3n2C)-c2ccccc2CO[C@H]1CN(C)C(=O)c1ccncc1,1.26% (inactive)
15,Cc1ccc(S(=O)(=O)NCCC(=O)OCC(=O)N(C)c2ccccc2)cc1,-4.53% [at 12.3 µM] (inactive)
16,COc1ccc(NC(=O)Nc2ccc3c(c2)CC(=O)N([C@H](C)CO)C[C@H](C)[C@H](CN(C)S(=O)(=O)c2ccc(OC)cc2)O3)cc1,42.7% (inactive)
17,Cc1noc(C)c1C(=O)N(C)C[C@H]1OCc2ccccc2-c2c(n(C)c3ccccc23)C(=O)N([C@@H](C)CO)C[C@H]1C,-3.54% (inactive)
18,C[C@H]1CN([C@@H](C)CO)C(=O)c2cccc(NC(=O)Nc3ccc(C(F)(F)F)cc3)c2O[C@H]1CN(C)S(=O)(=O)c1ccccc1,69.3% (active)
19,C[C@H](CO)N1C[C@H](C)[C@@H](CN(C)C(=O)CCC(F)(F)F)OCCCC[C@H](C)Oc2ccc(NC(=O)C3CCCCC3)cc2C1=O,-45.1% (inactive)
20,C[C@H](CO)N1C[C@H](C)[C@H](CN(C)C(=O)c2ccncc2)OCc2ccccc2-c2c(n(C)c3ccccc23)C1=O,59.8% (active)
21,CC(Nc1ccc([N+](=O)[O-])cc1[N+](=O)[O-])c1ccccc1 (stereo not drawn),-0.676% [at 12.3 µM] (inactive)

row,Structure (SMILES),inhibition
1,CCOc1cc(/C=C(/C#N)c2ccc(Cl)cc2)cc(Cl)c1OCC(=O)O,58% [at 12.3 µM] (active)
2,COc1ccc(CNC(=O)C2(CC3CC(c4ccccc4)=NO3)CCN(C(=O)c3cccc(O)c3)CC2)cc1 (stereo not drawn),65.8% [at 12.3 µM] (active)
3,COc1ccc([N+](=O)[O-])cc1N(CC(O)CN(CC(C)C)CC(C)C)S(=O)(=O)c1ccc(C)cc1 (stereo not drawn),-12.9% [at 12.3 µM] (inactive)
4,Cc1ccc(-c2noc(CSc3nnc(-c4cccs4)n3C)n2)cc1,19.8% [at 12.3 µM] (inactive)
5,Cc1noc(C)c1NC(=O)N[C@@H]1CC[C@H](CCNC(=O)C2CCC2)O[C@@H]1CO,5.86% (inactive)
6,C[C@H](CO)N1C[C@H](C)[C@H](CN(C)C(=O)Nc2ccc(C(F)(F)F)cc2)Oc2ccc(NC(=O)Nc3ccccc3)cc2C1=O,15.8% (inactive)
7,COc1ccccc1S(=O)(=O)Nc1ccc2c(c1)C(=O)N(C)C[C@@H](OC)[C@@H](C)CN[C@@H](C)CO2,61.2% (active)
8,O=S1(=O)c2c(cccc2N2CCCCC2)O[C@H](COCc2ccccc2)CN1C1CC1,102% [at 12.3 µM] (active)
9,CCCOc1ccc(F)cc1-c1cc(C(=O)NCc2ccc(F)cc2)[nH]n1,-16.3% [at 12.3 µM] (inactive)
10,O=C(COc1cc(Cl)c(Cl)cc1Cl)NCCc1ccccn1,-1.39% [at 12.3 µM] (inactive)
11,O=C(c1ccccc1)N1CCC(CC2CC(c3ccc(Cl)cc3)=NO2)(C(=O)NCC2CCCCC2)CC1 (stereo not drawn),-114% [at 12.3 µM] (inactive)
12,CC(C)OC(=O)c1sc2nc3c(cc2c1N)C(=O)CCC3,-187% [at 12.3 µM] (inactive)
13,NCC[C@@H]1CC[C@@H](NC(=O)C2CCCC2)[C@H](CO)O1,-16.5% (inactive)
14,O=C(COC(=O)c1ncc(Cl)c(Cl)c1Cl)NCc1cccs1,80.8% [at 12.3 µM] (active)
15,C[C@H]1CCCCO[C@@H](CN(C)C(=O)Cc2ccccc2)[C@@H](C)CN([C@@H](C)CO)C(=O)c2cc(NC(=O)c3ccccc3)ccc2O1,-43.3% (inactive)
16,C[C@@H]1CN([C@H](C)CO)C(=O)Cc2cc(NC(=O)Nc3ccc(F)cc3)ccc2O[C@@H]1CN(C)C(=O)Nc1ccc2c(c1)OCO2,8.43% (inactive)
17,C/C=C/c1ccc([C@@H]2[C@@H](CO)N(C(=O)CN(C)C)C23CN(C(=O)C2CCCC2)C3)cc1,25.3% (inactive)
18,COc1ccccc1NC(=O)CSc1nnc(-c2ccoc2C)n1CCc1ccccc1,62.4% [at 12.3 µM] (active)
19,CCNC(=O)c1cc2c(c(-c3cccc(C4=CCCC4)c3)n1)[C@H](CCO)N([S@@](=O)C(C)(C)C)C2,-0.132% (inactive)
20,CO[C@H]1CN(C)C(=O)c2ccc(NS(=O)(=O)c3ccccc3)cc2OC[C@@H](C)N(Cc2nccs2)C[C@@H]1C,-11.1% (inactive)
21,COc1ccc(C(CNC(=O)COc2ccc([N+](=O)[O-])cc2)N2CCCCC2)cc1 (stereo not drawn),1.73% [at 12.3 µM] (inactive)
